An excerpt weighted towards active compounds, which were near 28% of everything screened.
CYP2C9 act: increases human cytochrome P450 2C9 activity; AID 1024; P11712; activation factor at 5 µM; recombinant CYP2C9, luciferin-H conversion, luminescence; hits give high values; factor 1 = untreated enzyme, 0 = blocked; 1.4% of 96,000 active;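 active = activation factor of 2 or more for CYP2C9 at a 5 µM dose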;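 note: 0 = sulfaphenazole-blocked wells and 1 = vehicle-only wells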
Mac1 fbg inh: blocks human CD11b/CD18 adhesion to fibrinogen; P05107+P11215; K562 CD11b/CD18 adhesion to fibrinogen, ATPlite luminescence; Mn2+ added to activate the integrin; AID 1497; inhibition, % at 10 µM; 0.54% of 93,000 active;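 active = primary inhibition of 50% or more at 10 µM, then 40% or more on retest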
Target sequence (P05107 whole entry, looked up, other chains not shown): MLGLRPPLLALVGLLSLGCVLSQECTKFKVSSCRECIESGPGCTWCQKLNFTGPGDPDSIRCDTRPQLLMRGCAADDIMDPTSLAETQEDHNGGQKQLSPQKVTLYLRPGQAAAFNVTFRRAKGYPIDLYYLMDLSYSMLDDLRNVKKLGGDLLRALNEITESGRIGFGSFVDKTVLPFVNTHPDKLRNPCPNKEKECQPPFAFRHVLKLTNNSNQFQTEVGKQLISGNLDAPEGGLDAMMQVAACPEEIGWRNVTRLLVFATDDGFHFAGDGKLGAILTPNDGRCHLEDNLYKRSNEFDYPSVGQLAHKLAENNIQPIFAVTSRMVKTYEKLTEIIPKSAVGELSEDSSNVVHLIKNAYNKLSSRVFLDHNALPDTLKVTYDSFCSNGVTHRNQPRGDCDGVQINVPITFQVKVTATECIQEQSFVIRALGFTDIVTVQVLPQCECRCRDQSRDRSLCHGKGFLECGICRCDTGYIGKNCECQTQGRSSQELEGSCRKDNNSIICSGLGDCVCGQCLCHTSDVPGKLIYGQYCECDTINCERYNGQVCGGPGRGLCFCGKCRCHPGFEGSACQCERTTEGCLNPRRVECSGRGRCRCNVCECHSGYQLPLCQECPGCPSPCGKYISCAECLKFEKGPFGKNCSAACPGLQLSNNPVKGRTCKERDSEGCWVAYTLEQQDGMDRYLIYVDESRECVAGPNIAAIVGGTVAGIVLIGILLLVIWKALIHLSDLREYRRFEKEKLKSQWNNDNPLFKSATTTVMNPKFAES
CYP2C9 inhib: inhibitors of human CYP2C9. P11712. CYP2C9 Supersomes, luciferin-H conversion, luminescence. inhibition, % at 5 µM. 20% of 96,000 active;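 active = blocking of liver enzyme CYP2C9 beyond about 50% at 5 µM, limit read from the data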
CYP2C19 inh: inhibitors of human CYP2C19; P33261; CYP2C19 Supersomes, luciferin-H EGE luminescence, 30 min; inhibition, % at 5 µM; 21% of 96,000 active; AID 778;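 active = CYP2C19 inhibition above a set limit at 5 µM in the primary screen, cut at about 50% in these data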;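 note: plate controls were negative control wells for no effect and 2.5 mM tranylcypromine positive control for full effect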
CD11b adhes enh: increases human CD11b/CD18 adhesion to fibrinogen | P05107+P11215 | K562 CD11b/CD18 adhesion to fibrinogen, ATPlite luminescence | activation, % at 10 µM | 0.07% of 93,000 active | AID 1499;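 active = 10 µM primary screen giving 50% or more activity, confirmed by 40% or more on retest at that dose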
CYP2C19 activ: activators of human cytochrome P450 2C19 | 96,000 tested, under 10 active | recombinant CYP2C19, luciferin-H EGE luminescence; hits give high values; 0 = fully inhibited enzyme, 1 = untreated enzyme | activation factor at 5 µM | P33261 | AID 1025;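 active = activation factor of at least 2 at 5 µM in the primary screen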;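 note: 0 = wells with 2.5 mM tranylcypromine and 1 = vehicle-only wells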
An asterisk follows results filed as active; · = no result shown.

SMILES	CYP2C9 act	Mac1 fbg inh	CYP2C9 inhib	CYP2C19 inh	CD11b adhes enh	CYP2C19 activ
Cc1cc(S(=O)(=O)NC2CCCC2)ccc1F	0.9	16	12	26	-2	0.7
CC(=O)c1c(C(C)=O)c(C)n(NC(=O)c2ccc(Cl)cc2)c1C	0.6	-1	45	12	2	0.9
O=C(c1ccncc1)N(Cc1ccccc1)Cc1nc2ccccc2c(=O)[nH]1	0.1	-6	93*	56*	1	0.4
CCCNC(=O)C(=O)c1cccn1-c1ccsc1C(=O)OC	0.9	0	8	27	-1	0.7
COCCOC(=O)c1c(C)oc2ccc(OC(=O)c3cccs3)cc12	0	5	98*	71*	-1	0.3
Cc1ccc(NC(=O)c2oc3c(c2C)C(=O)CC(C)(C)C3)cc1	0.9	8	11	77*	-4	0.2
Cc1ccc(NC(=O)c2ccc(NS(=O)(=O)c3c(C)noc3C)cc2)cc1C	0.2	31	79*	8	1	0.9
CC(C)Cn1c(-c2ccc(F)cc2)n[nH]c1=S	0.8	·	19	86*	·	0.1
O=C(Nc1ccc(F)cc1)N1CCN2C(=O)c3ccccc3C12c1ccccc1 (centres undefined)	0.5	1	50	51*	-1	0.5
CCC(C)[C@H](NC(=O)NCc1ccccc1Cl)C(=O)O (some centres undefined)	0.7	-8	29	22	0	0.8
Cn1c(CO)cnc1SCc1ccc([N+](=O)[O-])cc1	0.7	·	31	65*	·	0.3
COc1ccc(C2/C(=C(/O)c3ccccc3)C(=O)C(=O)N2CC(C)O)c(OC)c1 (centres undefined)	0.8	·	18	1	·	1
CCCCC(=O)NC1(C(F)(F)F)C(=O)Nc2c1c(=O)n(C)c(=O)n2C (centres undefined)	1	6	0	11	4	0.9
O=C(Oc1cccc2ccccc12)c1ccco1	1.1	-10	-8	4	1	1
CN(CC(=O)N1CCN(c2ccccn2)CC1)S(=O)(=O)c1ccc(Br)cc1	1.4	-15	-42	63*	-4	0.4
Cc1cc2c(C)nc(Cc3ccccc3)nc2o1	0.9	12	9	74*	4	0.3
Cn1nnnc1SCc1c(F)cccc1F	1	-17	1	26	0	0.7
CCN(CC(=O)NCCc1ccc(S(N)(=O)=O)cc1)Cc1nc2cc(OC)c(OC)cc2c(=O)[nH]1	1.2	16	-19	-1	-8	1
Nc1nnc(CC(=O)N/N=C/c2cccc(OCCOc3ccccc3)c2)s1	1	-1	0	-8	-2	1.1
CC(C)C(=O)Nc1ccccc1N1CCN(S(C)(=O)=O)CC1	0.9	-9	6	18	-1	0.8
COc1ccc(/C=c2/sc3nc(-c4ccccc4)c(-c4ccccc4)n3c2=O)cc1	·	0	·	·	2	·
COc1ccc(C)cc1S(=O)(=O)N(C)CC(=O)Nc1ccc2c(c1)OCO2	0.1	·	86*	58*	·	0.4
CCOC(=O)c1ccc(N2C(=O)C3C(C2=O)C(C(=O)c2ccc(Cl)cc2)N2CCCC32)cc1 (centres undefined)	0.8	-1	16	22	39	0.8
COC(=O)COc1ccc(S(=O)(=O)Nc2ccc(NC(C)=O)cc2)cc1C	0.7	-64	32	76*	3	0.2
Cc1cnc(C(=O)OCC(=O)Nc2oc(-c3ccccc3)c(-c3ccccc3)c2C#N)cn1	0.4	14	62*	10	5	0.9
SMILES	CYP2C9 act	Mac1 fbg inh	CYP2C9 inhib	CYP2C19 inh	CD11b adhes enh	CYP2C19 activ
Cc1ccc(NC(=O)Nc2ccc(F)cc2)nc1	0.9	8	11	57*	-2	0.4
CC(NC(=O)CN1C(=O)COc2ccccc21)c1ccccc1 (centres undefined)	2.2*	2	-116	89*	-4	0.1
O=C(O)C1C2C=CC(C2)C1C(=O)OC1CC2CCC1C2 (centres undefined)	0.6	0	42	36	-4	0.6
COc1cccc(S(=O)(=O)Nc2cccnc2)c1	1.1	-25	-10	24	0	0.8
Cc1cccc(NC(=O)CN2C(=O)NC(Cc3ccccc3)C2=O)c1 (centres undefined)	0.4	6	60*	47	0	0.5
Cc1nnc(SCc2ccc3c(c2)OCO3)s1	0.5	-11	55*	69*	-6	0.3
CC1(C)CC(=O)C2=C(C1)N(c1ccccc1)C(N)=C(C#N)C2c1cccnc1 (centres undefined)	0.5	·	50*	24	·	0.8
COc1ccc(/C=N/NC(=O)c2ccoc2C)cc1COc1ccc(Cl)cc1	0.6	6	37	14	4	0.9
CC(C)OC(=O)CCCCCN1C(=O)CSC1=S	0.1	-29	91*	99*	-1	0
CCOC(=O)c1cc(-c2ccccc2)sc1NC(=O)CCN1C(=O)c2ccccc2C1=O	·	1	·	·	2	·
COc1ccc(OC)c(S(=O)(=O)N(C)CC(=O)Nc2ccccc2OC)c1	0.7	-6	26	77*	2	0.2
CC(=O)N(C(C)=O)c1c(C#N)c(C)n(-c2ccccc2)c1C(=O)c1ccccc1	0.9	-1	9	71*	6	0.3
COc1ccccc1N1CCN(C(CNC(=O)c2ccc3c(c2)OCO3)c2cccnc2)CC1 (centres undefined)	0.6	·	39	27	·	0.7
Cc1cccc(OCCCC(=O)Nc2ccccc2C(F)(F)F)c1	1	-4	4	34	9	0.7
O=C(Nc1nonc1NC(=O)C1CCCCC1)C1CCCCC1	0.7	-21	27	14	4	0.9
Cc1cccc(N(CC(=O)N/N=C/c2ccc(OCC(=O)NCc3ccco3)cc2)S(C)(=O)=O)c1C	0	-23	96*	77*	0	0.2
O=C(NCCc1ccc(Cl)cc1)C1CCN(S(=O)(=O)N2CCCC2)CC1	0.6	3	43	14	0	0.9
CCCCS(=O)Cc1ccccc1 (centres undefined)	1.4	-5	-42	-9	-2	1.1
Cc1onc(-c2ccccc2Cl)c1C(=O)Nc1ccc(F)c(F)c1	0.3	-7	70*	90*	-6	0.1
CN1CCN(C2=C(Cl)C(=O)N(C3CCCCC3)C2=O)CC1	1	-6	2	94*	-2	0.1
CCCNC(=O)NC(=O)CSc1nnc(-c2ccncc2)n1CC	0.7	-2	28	95*	-4	0.1
O=C(c1cccs1)N(Cc1nc2sc3c(c2c(=O)[nH]1)CCCC3)C1CCCC1	0.3	18	70*	37	4	0.6
COC(=O)c1cc(NC(=O)CN(c2ccccc2OC)S(=O)(=O)c2ccccc2)ccc1Cl	0	17	97*	52*	-1	0.5
C/C(CC1CC(COCCC(C)C)OC1=O)=N\NC(N)=S (centres undefined)	1.2	·	-25	-1	·	1
C=CCn1c2ccccc2c2nnc(SCc3ccc4nonc4c3)nc21	0.2	18	84*	84*	18	0.2
Cc1ccc(N(C(C)C(=O)Nc2cc(Cl)ccc2Oc2ccccc2)S(C)(=O)=O)cc1 (centres undefined)	0.2	·	77*	86*	·	0.1
CC(=O)Nc1ccc(S(=O)(=O)NCCC(=O)OCCN2C(=O)c3ccccc3C2=O)cc1	0.1	4	93*	70*	-1	0.3
COc1ccccc1OCc1ccc(C(=O)NCc2ccco2)o1	0.8	-2	24	76*	2	0.2
CC(NC(=O)CSc1nnc(COc2ccccc2)o1)c1ccccc1 (centres undefined)	0.5	2	46	82*	-1	0.2

Screening results as filed in PubChem BioAssay.
